Assay results from PubChem BioAssay (EPA / NIEHS).
Inconclusive results are not listed. Active and inactive are the calls of the source. How the source made its calls, unless noted: active means hit-call score of the fitted dose curve at least 0.9, where 1 is the maximum; inactive means score below 0.9.

What was measured:
[1] = biological target: Transcriptional activator Myb (Homo sapiens) (UniProt P10242); assay: ATG_Myb_CIS: Attagene CIS-FACTORIAL HepG2 Assay for human Myeloblastosis (Myb) Proto-Oncogene Transcription Factor (AID 2282986); conditions: HepG2 Attagene CIS-FACTORIAL Myb reporter transcription; actives raise or lower the signal
In short: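 Endogenous transcription factor activity at a Myb-responsive cis element is reported in human liver HepG2 cells after 24 h chemical treatment. Reporter mRNA is detected by RT-PCR and capillary electrophoresis fluorescence, with DMSO as baseline.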

[2] = biological target: Nuclear respiratory factor 1 (Homo sapiens) (UniProt Q16656); assay: ATG_NRF1_CIS: Attagene CIS-FACTORIAL HepG2 Assay for human Nuclear Respiratory Factor 1 (NRF1) Orphan Gene (AID 2282987); conditions: HepG2 NRF1 cis-element reporter, Attagene multiplex; actives raise or lower the signal
In short: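 Human hepatoma HepG2 cells carrying transfected promoter-regulated reporter units were incubated with test chemicals for 24 h. Reporter transcripts were measured by RT-PCR plus capillary electrophoresis, and endpoints derived by bidirectional fitting with DMSO as baseline.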

[3] = biological target: Myc proto-oncogene protein (Homo sapiens) (UniProt P01106); assay: ATG_Myc_CIS: Attagene CIS-FACTORIAL HepG2 Assay for human Myelocytomatosis (Myc) Proto-Oncogene Transcription Factor (AID 2282990); conditions: HepG2, Attagene cis-reporter transcription factor activity; actives raise or lower the signal
In short: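 Multiplexed cis-reporter transcription in HepG2 cells after 24 h chemical treatment. Reporter mRNA measured by RT-PCR and capillary electrophoresis fluorescence; activity fitted bidirectionally against DMSO control.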

[4] = ATG_NRF2_ARE_CIS: Attagene CIS-FACTORIAL HepG2 Assay for human Nuclear Factor Erythroid 2 Related Factor 2 (NFR2) response to Antioxidant Response Elements (ARE) (AID 2282992); conditions: HepG2 Attagene ARE/NRF2 reporter, transcription factor activity; actives raise or lower the signal
In short: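 Multiplexed reporter mRNA profiling in HepG2 after a 24 h chemical exposure. Curves fitted in both directions relative to DMSO negative control.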

[5] = ATG_Oct_MLP_CIS: Attagene CIS-FACTORIAL HepG2 Assay for human Octamer-Binding Transcription Factor (Oct) (AID 2282993); conditions: HepG2 Attagene cis-factorial Oct reporter, mRNA; actives raise or lower the signal
In short: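 HepG2 cells transiently transfected with cis-element-driven reporter transcription units (endogenous TF activity); 24 h compound exposure. Reporter mRNA quantified by RT-PCR, 6-FAM labelling, HpaI digestion and capillary electrophoresis; bidirectional fit versus DMSO baseline.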

[6] = biological target: Cellular tumor antigen p53 (Homo sapiens) (UniProt P04637); assay: ATG_p53_CIS: Attagene CIS-FACTORIAL HepG2 Assay for human p53 Transcription Factor (AID 2282994); conditions: HepG2 p53 cis-element reporter, Attagene mRNA; actives raise or lower the signal
In short: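 Multiplexed reporter mRNA assay in human HepG2 liver cells; cis-regulated units report endogenous factor activity. Values come from bidirectional curve fitting against DMSO negative control after 24 h treatment.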

[7] = BSK_3C_TissueFactor: BioMAP Diversity Plus: 3C Assay for Tissue Factor Biomarker Activity (AID 2282997); conditions: BioMAP 3C HUVEC, tissue factor biomarker readout; actives raise or lower the signal
In short: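 Primary human umbilical vein endothelial cells in the 3C system were exposed to test chemical for 24 h, then Tissue Factor measured by ELISA. Activity was fitted bidirectionally against DMSO as negative control and baseline.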

[8] = BSK_3C_uPAR: BioMAP Diversity Plus: 3C Assay for Urokinase-type plasminogen activator receptor (uPAR) Biomarker Activity (AID 2282998); conditions: BioMAP 3C HUVEC, uPAR biomarker ELISA; actives raise or lower the signal
In short: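 Primary human umbilical vein endothelial cells, 3C system; surface uPAR measured by ELISA 24 h after dosing. Cytotoxicity via SRB total protein in parallel cultures; bidirectional fit against DMSO.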

[9] = BSK_3C_VCAM1: BioMAP Diversity Plus: 3C Assay for Vascular cell adhesion molecule 1 (VCAM1) Biomarker Activity (AID 2282999); conditions: BioMAP 3C HUVEC, VCAM1 ELISA, cytokine-stimulated; actives raise or lower the signal
In short: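 Human umbilical vein endothelial cells were dosed with compound for 24 h, after which cell-surface VCAM-1 was quantified by ELISA. Bidirectional curve fitting used DMSO as negative control and activity baseline.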

[10] = BSK_4H_Eotaxin3: BioMAP Diversity Plus: 4H Assay for Eotaxin 3 Biomarker Activity (AID 2283000); conditions: primary human endothelial cells (HUVEC); actives raise or lower the signal;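 further: CCL26 protein level quantified by ELISA in parallel with SRB cytotoxicity check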
In short: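 HUVEC, 24 h post-dose, ELISA for Eotaxin-3/CCL26. Gain or loss of signal fitted bidirectionally vs DMSO baseline.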

[11] = biological target: human Peroxisome Proliferator-activated Receptor delta (PPARd), PPARD (gene 5467) (UniProt Q03181); assay: ATG_PPARd_TRANS: Attagene TRANS-FACTORIAL HepG2 Assay for human Peroxisome Proliferator-activated Receptor delta (PPARd) (AID 2283002; active means hit-call score of the fitted dose curve at least 0.9, where 1 is the maximum)
In short: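 Multiplexed trans-activation format: HepG2 liver cells expressing exogenous NR-Gal4 chimeras and GAL4-UAS reporters were exposed for 24 h. Reporter mRNA was detected by RT-PCR with capillary electrophoresis fluorescence; activity fitted as gain of signal relative to DMSO.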

[12] = read-out: Intercellular Adhesion Molecule 1 (ICAM1), ICAM1 (gene 3383); assay: BSK_3C_ICAM1: BioMAP Diversity Plus: 3C Assay for Intercellular Adhesion Molecule 1 (ICAM1) Biomarker Activity (AID 2283003); conditions: primary human endothelial cells (HUVEC); actives raise or lower the signal
In short: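 Primary human umbilical vein endothelial cells in the BioMAP 3C system were exposed to chemicals for 24 h, then ICAM-1 was quantified by ELISA. Activity was fitted bidirectionally against the DMSO negative control baseline.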

[13] = biological target: human Retinoic Acid Receptor beta (RARb), RARB (gene 5915) (UniProt P10826); assay: ATG_RARb_TRANS: Attagene TRANS-FACTORIAL HepG2 Assay for human Retinoic Acid Receptor beta (AID 2283004; active means hit-call score of the fitted dose curve at least 0.9, where 1 is the maximum)
In short: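 HepG2 cells transiently transfected with multiplexed GAL4-UAS reporter units expressing chimeric NR–Gal4 fusions; 24 h compound exposure. Reporter mRNA quantified by RT-PCR, 6-FAM labelling, HpaI digestion and capillary electrophoresis; gain-of-signal fitted against DMSO baseline.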

[14] = biological target: Retinoic acid receptor alpha (Homo sapiens) (UniProt P10276); assay: ATG_RARa_TRANS: Attagene TRANS-FACTORIAL HepG2 Assay for human Retinoic Acid Receptor alpha (RARa) (AID 2283005; active means hit-call score of the fitted dose curve at least 0.9, where 1 is the maximum)
In short: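 HepG2 cells transiently transfected with multiple reporter units expressing chimeric RARα-GAL4 fusion, with GAL4-UAS-driven reporters. After 24 h compound exposure, reporter mRNA induction quantified by RT-PCR and capillary electrophoresis with fluorescent labeling; gain-of-signal fitted relative to DMSO control.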

[15] = BSK_3C_Proliferation: Cell Proliferation Assessment in the BioMAP Diversity Plus: 3C Assay (AID 2283006); conditions: primary human endothelial cells (HUVEC)
In short: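 Human umbilical vein endothelial cells were grown sub-confluent and exposed to chemical for 48 h, then fixed with 10% TCA and stained with 0.1% sulforhodamine B; absorbance at 560 nm gave relative cell number, fitted bidirectionally against DMSO baseline.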

[16] = biological target: Peroxisome proliferator-activated receptor gamma (Homo sapiens) (UniProt P37231); assay: ATG_PPARg_TRANS: Attagene TRANS-FACTORIAL HepG2 Assay for human Peroxisome Proliferator-activated Receptor-gamma (PPARg) (AID 2283007; active means hit-call score of the fitted dose curve at least 0.9, where 1 is the maximum)
In short: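 Human hepatoma HepG2, transient MRTU transfection, 24 h treatment. mRNA reporter signal by RT-PCR plus capillary electrophoresis, fluorescence detection; fitted for increase over DMSO negative control.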

[17] = biological target: Nuclear receptor subfamily 1 group I member 2 (Homo sapiens) (UniProt O75469); assay: ATG_PXR_TRANS: Attagene TRANS-FACTORIAL HepG2 Assay for human Pregnane X Receptor (PXR) (AID 2283008; active means hit-call score of the fitted dose curve at least 0.9, where 1 is the maximum)
In short: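 Measures mRNA induction of a GAL4-UAS-driven reporter in human HepG2 cells transiently expressing PXR fused to Gal4, following 24 h treatment. DMSO served as negative control and baseline.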

[18] = biological target: human Retinoic Acid Receptor gamma (RARg), RARG (gene 5916) (UniProt P13631); assay: ATG_RARg_TRANS: Attagene TRANS-FACTORIAL HepG2 Assay for human Retinoic Acid Receptor gamma (RARg) (AID 2283009; active means hit-call score of the fitted dose curve at least 0.9, where 1 is the maximum)
In short: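 HepG2 cells transiently transfected with multiplexed reporter units expressing chimeric RARg-GAL4 and GAL4-UAS-driven reporters; 24 h compound exposure. Reporter mRNA quantified by RT-PCR with fluorescent labelling and capillary electrophoresis; gain-of-signal fitted relative to DMSO baseline.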

[19] = biological target: human Peroxisome Proliferator-activated Receptor alpha (PPARa), PPARA (gene 5465) (UniProt Q07869); assay: ATG_PPARa_TRANS: Attagene TRANS-FACTORIAL HepG2 Assay for human Peroxisome Proliferator-activated Receptor alpha (PPARa) (AID 2283001; active means hit-call score of the fitted dose curve at least 0.9, where 1 is the maximum)
In short: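 HepG2 cells transiently transfected with multiplexed GAL4-UAS reporter units and chimeric NR-Gal4 constructs were dosed for 24 h. Reporter mRNA was measured by RT-PCR with fluorescent labelling and capillary electrophoresis; gain of signal fitted against DMSO.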

Measured: AC50

Chain of Peroxisome proliferator-activated receptor gamma (Homo sapiens) (P37231 whole entry, looked up): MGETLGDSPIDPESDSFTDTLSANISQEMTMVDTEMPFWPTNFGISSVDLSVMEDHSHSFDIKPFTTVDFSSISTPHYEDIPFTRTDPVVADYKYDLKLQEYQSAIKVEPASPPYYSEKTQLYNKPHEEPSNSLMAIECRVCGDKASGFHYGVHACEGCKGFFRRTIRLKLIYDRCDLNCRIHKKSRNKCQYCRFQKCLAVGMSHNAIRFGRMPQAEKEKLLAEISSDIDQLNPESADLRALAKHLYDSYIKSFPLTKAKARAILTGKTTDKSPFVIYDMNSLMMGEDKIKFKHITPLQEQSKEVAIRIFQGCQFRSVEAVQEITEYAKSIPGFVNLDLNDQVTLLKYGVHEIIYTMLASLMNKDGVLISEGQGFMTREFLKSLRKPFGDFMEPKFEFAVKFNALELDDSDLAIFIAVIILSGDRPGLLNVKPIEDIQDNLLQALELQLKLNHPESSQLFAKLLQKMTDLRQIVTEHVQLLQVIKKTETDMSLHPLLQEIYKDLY
Chain of Nuclear receptor subfamily 1 group I member 2 (Homo sapiens) (O75469 whole entry, looked up, the tested form may be a part): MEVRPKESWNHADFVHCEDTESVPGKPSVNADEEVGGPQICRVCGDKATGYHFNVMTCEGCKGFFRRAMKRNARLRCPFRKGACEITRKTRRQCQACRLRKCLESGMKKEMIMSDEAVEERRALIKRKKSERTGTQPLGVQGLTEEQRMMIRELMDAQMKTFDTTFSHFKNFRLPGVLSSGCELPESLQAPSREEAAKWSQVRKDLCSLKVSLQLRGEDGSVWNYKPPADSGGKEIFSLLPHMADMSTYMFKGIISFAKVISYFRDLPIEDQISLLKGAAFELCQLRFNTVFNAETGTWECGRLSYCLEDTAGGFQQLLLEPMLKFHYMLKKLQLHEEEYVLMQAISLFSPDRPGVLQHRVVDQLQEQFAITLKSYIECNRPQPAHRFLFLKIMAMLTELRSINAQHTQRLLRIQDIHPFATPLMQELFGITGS
Chain of Nuclear respiratory factor 1 (Homo sapiens) (Q16656 whole entry, looked up): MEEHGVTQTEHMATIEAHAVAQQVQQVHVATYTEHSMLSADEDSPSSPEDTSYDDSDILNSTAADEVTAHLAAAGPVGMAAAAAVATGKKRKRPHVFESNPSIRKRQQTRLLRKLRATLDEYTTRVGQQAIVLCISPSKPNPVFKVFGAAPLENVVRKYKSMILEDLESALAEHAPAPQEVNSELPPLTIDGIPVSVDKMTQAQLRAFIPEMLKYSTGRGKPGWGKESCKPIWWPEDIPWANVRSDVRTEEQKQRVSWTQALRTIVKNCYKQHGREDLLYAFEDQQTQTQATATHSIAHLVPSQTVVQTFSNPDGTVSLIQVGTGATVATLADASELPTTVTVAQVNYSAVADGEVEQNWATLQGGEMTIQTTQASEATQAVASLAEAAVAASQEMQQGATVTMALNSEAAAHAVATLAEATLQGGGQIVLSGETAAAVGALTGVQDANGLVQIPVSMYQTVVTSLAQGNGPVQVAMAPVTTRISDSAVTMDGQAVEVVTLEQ
Chain of Retinoic acid receptor alpha (Homo sapiens) (P10276 whole entry, looked up, the tested form may be a part): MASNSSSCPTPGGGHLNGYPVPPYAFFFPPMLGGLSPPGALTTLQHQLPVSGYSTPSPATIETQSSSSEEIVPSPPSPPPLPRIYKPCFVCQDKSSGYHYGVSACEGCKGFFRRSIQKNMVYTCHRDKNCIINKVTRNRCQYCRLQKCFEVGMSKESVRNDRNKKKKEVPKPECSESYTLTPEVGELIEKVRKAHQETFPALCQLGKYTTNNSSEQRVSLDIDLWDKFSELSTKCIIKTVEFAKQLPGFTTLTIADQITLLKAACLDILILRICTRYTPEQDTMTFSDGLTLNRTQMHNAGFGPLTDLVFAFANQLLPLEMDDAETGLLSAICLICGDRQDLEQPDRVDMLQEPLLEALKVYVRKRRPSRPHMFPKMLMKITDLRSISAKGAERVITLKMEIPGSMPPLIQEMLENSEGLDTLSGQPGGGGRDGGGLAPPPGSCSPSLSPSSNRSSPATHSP
Chain of Cellular tumor antigen p53 (Homo sapiens) (P04637 whole entry, looked up): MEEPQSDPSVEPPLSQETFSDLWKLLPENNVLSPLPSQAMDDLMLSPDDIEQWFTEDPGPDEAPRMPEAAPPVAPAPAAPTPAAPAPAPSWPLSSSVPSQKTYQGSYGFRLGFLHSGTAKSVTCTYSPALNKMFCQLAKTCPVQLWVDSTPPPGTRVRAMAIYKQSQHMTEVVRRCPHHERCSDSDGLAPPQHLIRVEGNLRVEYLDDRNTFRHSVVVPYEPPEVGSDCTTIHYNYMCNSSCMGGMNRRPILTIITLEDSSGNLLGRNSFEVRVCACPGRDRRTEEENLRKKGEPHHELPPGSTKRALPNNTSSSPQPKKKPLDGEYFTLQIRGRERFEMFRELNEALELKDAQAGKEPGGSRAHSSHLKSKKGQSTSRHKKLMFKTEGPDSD
Chain of human Retinoic Acid Receptor gamma (RARg), RARG (gene 5916) (P13631 whole entry, looked up, the tested form may be a part): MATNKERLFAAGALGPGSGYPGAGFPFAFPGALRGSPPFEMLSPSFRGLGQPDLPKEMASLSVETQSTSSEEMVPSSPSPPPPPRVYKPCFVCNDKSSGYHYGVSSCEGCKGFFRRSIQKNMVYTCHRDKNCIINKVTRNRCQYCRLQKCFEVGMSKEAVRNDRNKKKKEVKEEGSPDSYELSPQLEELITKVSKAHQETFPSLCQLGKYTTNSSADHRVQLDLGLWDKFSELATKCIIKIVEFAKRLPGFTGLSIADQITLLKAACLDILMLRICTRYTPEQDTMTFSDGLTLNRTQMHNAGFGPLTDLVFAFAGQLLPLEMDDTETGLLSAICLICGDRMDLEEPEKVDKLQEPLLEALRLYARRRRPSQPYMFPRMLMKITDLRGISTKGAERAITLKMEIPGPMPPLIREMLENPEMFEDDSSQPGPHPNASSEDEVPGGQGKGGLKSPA
Chain of Transcriptional activator Myb (Homo sapiens) (P10242 whole entry, looked up): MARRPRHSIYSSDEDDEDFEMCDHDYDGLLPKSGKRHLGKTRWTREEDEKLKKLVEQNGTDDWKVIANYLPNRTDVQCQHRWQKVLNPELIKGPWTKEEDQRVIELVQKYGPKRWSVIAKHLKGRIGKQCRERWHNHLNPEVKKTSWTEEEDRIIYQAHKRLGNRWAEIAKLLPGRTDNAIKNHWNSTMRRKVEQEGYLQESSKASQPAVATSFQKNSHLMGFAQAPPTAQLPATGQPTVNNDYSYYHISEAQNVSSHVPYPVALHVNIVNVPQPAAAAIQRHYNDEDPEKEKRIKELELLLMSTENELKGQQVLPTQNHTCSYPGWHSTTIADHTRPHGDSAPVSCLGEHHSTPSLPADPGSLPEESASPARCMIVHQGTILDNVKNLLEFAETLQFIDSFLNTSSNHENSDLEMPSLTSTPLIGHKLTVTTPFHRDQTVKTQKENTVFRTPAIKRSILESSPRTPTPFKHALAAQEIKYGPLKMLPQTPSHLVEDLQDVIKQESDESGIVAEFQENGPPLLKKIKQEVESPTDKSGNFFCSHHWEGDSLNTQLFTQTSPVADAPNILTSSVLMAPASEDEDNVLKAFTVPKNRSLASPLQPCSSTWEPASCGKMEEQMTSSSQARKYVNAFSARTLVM
Chain of human Retinoic Acid Receptor beta (RARb), RARB (gene 5915) (P10826 whole entry, looked up, the tested form may be a part): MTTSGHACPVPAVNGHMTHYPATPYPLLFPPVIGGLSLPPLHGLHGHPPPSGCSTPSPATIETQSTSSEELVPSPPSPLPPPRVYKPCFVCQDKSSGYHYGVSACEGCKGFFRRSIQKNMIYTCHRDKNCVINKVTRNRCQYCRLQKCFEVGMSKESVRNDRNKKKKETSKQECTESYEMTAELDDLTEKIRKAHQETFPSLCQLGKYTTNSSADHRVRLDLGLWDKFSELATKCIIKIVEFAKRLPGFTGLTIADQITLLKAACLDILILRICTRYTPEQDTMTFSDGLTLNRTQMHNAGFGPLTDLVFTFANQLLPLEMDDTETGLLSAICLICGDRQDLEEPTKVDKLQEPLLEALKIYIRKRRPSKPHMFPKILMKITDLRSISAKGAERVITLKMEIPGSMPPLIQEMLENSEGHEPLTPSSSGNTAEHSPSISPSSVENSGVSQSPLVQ
Chain of Myc proto-oncogene protein (Homo sapiens) (P01106 whole entry, looked up): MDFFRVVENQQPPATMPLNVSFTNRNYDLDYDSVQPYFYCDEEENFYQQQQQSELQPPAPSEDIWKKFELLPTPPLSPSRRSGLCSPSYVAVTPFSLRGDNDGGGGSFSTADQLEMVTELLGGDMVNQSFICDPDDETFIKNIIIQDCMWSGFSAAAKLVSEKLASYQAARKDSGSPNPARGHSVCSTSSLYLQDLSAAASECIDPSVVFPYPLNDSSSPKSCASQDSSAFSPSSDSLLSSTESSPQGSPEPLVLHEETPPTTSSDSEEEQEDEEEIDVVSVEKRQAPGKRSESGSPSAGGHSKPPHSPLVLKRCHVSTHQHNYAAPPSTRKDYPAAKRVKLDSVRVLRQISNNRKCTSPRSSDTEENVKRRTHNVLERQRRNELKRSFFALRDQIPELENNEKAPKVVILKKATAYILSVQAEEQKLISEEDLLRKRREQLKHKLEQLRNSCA
Chain of human Peroxisome Proliferator-activated Receptor alpha (PPARa), PPARA (gene 5465) (Q07869 whole entry, looked up, the tested form may be a part): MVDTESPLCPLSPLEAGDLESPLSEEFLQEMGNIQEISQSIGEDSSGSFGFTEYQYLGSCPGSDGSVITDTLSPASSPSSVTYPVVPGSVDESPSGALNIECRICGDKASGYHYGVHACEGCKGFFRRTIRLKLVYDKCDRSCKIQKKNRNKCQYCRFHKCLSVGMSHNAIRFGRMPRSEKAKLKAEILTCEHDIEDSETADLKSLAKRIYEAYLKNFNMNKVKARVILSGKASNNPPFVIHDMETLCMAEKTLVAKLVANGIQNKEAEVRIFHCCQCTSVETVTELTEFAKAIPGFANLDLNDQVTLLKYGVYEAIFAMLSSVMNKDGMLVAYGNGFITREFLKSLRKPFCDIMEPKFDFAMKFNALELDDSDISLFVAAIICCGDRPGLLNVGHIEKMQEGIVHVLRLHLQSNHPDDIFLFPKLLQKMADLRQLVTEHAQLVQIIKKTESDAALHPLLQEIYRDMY

O=C(O)COc1nc(Cl)c(Cl)cc1Cl
active: [4] 19.1 µM | [16] 50 µM
not listed: [19]
inactive: all other assays above

COC(=O)c1ccccc1C(=O)OC
not listed: [11] | [15] | [18]
inactive: all other assays above

CCNc1nc(Cl)nc(NCC)n1
not listed: [11]
inactive: all other assays above

CCON=C(CC)C1=C(O)CC(c2c(C)cc(C)cc2C)CC1=O (stereo not drawn)
not listed: [11] | [15] | [19]
inactive: all other assays above
